Assay results reported in PubChem BioAssay (NCATS).
Records with an inconclusive call do not appear. Active and inactive are the calls of the source. Unless noted, calls come from the whole dose curve; as a rule, active = well fitted curve in the direction sought with a large enough effect; inconclusive = small, poorly fitted or top-dose-only effect, or another doubt; inactive = no such curve, though single readings can be large; an effect the other way counts as inactive or inconclusive.

Legend:
[1] = Cell Viability - LYMP2-020 (AID 986);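 note: series mostly up to about 92 µM; plate controls were DMSO only for no effect and tetraoctylammonium bromide at 92 µM for full effect; nearly all actives have a fitted effect of over 55% in size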
Summary of the method: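 Human lymphoblastoid cells, 2500/well, were pre-incubated 5 hr at 37 C, then exposed to compounds for 24 hr at 37 C in complete medium. Intracellular ATP was read by CellTiter-Glo luminescence, and AC50 was derived by Hill fitting of concentration-response data.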

[2] = Cell Viability - LYMP2-022 (AID 987);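 note: 0% = DMSO alone and full effect = tetraoctylammonium bromide at 92 µM; nearly all actives have a fitted effect of over 55% in size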
Summary of the method: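 Human lymphoblastoid cells, 2500/well, preincubated 5 hr at 37 C, then exposed to compounds over a concentration range for 24 hr at 37 C in complete medium. Viability read as intracellular ATP by CellTiter-Glo luminescence after 30 min at room temperature; AC50 from Hill fits.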

[3] = Cell Viability - LYMP2-024 (AID 988);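 note: plate controls were DMSO only for no effect and 92 µM tetraoctylammonium bromide for full effect; nearly all actives have a fitted effect of over 60% in size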
Summary of the method: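 Human lymphoblastoid cells (2500/well) in complete medium were preincubated 5 hr at 37 C, then exposed to compounds for 24 hr at 37 C. Intracellular ATP was read by CellTiter-Glo luminescence; AC50 from Hill-equation fits of concentration-response data.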

[4] = Cell Viability - LYMP2-026 (AID 989); note: % is set by controls: 0 for no effect and ±100 for the full control effect; nearly all actives have a fitted effect of over 50% in size
Summary of the method: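 Human lymphoblastoid cells (2500/well) in complete medium were preincubated 5 hr at 37 C, then exposed to compounds for 24 hr at 37 C. Cellular ATP was read by CellTiter-Glo luminescence; AC50 from Hill-equation fits of concentration-response data.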

[5] = Cell Viability - LYMP1-002 - Assay at 24 hr (AID 993); note: % is set by controls: 0 for no effect and ±100 for the full control effect
Summary of the method: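 Human lymphoblastoid LYMP1-002 cells, 2500/well in complete medium, were treated with compounds for 24 h at 37 C; intracellular ATP was read by CellTiter-Glo luminescence. AC50 values came from Hill-equation fits of qHTS concentration-response data.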

[6] = Cell Viability - LYMP1-002 - Assay at 40 hr (AID 994);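 note: 0% = DMSO only and full inhibition = 92 µM tetraoctylammonium bromide; nearly all actives have a fitted effect of over 60% in size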
Summary of the method: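 Human lymphoblastoid cells, 2500/well in complete medium, were preincubated 5 hr at 37 C, then exposed to compounds for 40 hr at 37 C. Intracellular ATP was read by CellTiter-Glo luminescence after 30 min at room temperature; AC50 from Hill-equation fits.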

[7] = molecular target: ATP-dependent 6-phosphofructokinase (Trypanosoma brucei brucei) (UniProt O15648); assay: qHTS Assay to Find Inhibitors of T. brucei phosphofructokinase: hit validation (AID 492961);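 note: luminescence reports ADP formed as PFK phosphorylates fructose-6-phosphate with ATP; series mostly up to about 51 µM; % is set by controls: 0 for no effect and ±100 for the full control effect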
ATP-dependent 6-phosphofructokinase (Trypanosoma brucei brucei), sequence (O15648 whole entry, looked up): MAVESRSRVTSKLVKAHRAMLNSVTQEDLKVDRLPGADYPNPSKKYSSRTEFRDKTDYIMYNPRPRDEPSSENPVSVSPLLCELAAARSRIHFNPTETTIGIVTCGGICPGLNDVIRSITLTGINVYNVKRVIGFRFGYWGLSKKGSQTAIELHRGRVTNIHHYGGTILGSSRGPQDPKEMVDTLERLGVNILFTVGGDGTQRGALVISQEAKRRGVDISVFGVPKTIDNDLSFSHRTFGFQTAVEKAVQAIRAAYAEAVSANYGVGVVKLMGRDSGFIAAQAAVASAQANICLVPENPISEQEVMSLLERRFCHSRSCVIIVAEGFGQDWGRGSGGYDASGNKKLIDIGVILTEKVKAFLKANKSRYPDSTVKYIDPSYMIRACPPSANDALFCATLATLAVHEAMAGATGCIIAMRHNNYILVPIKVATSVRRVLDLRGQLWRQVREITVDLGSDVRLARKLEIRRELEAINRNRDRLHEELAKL
Summary of the method: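 In this biochemical qHTS validation, titrated compounds were tested against 1.25 nM PFK with 0.1 mM ATP and 0.5 mM F6P. Percent activity came from controls lacking or containing enzyme.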

[8] = molecular target: Ubiquitin carboxyl-terminal hydrolase 1 (Homo sapiens) (UniProt O94782); assay: Inhibitors of USP1/UAF1: Pilot qHTS (AID 504865);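 note: rhodamine fluorescence freed from ubiquitin-rhodamine substrate followed over time; top concentration of the series differs between compounds; % is set by controls: 0 for no effect and ±100 for the full control effect; nearly all actives have a fitted effect of over 35% in size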
Ubiquitin carboxyl-terminal hydrolase 1 (Homo sapiens), sequence (O94782 whole entry, looked up): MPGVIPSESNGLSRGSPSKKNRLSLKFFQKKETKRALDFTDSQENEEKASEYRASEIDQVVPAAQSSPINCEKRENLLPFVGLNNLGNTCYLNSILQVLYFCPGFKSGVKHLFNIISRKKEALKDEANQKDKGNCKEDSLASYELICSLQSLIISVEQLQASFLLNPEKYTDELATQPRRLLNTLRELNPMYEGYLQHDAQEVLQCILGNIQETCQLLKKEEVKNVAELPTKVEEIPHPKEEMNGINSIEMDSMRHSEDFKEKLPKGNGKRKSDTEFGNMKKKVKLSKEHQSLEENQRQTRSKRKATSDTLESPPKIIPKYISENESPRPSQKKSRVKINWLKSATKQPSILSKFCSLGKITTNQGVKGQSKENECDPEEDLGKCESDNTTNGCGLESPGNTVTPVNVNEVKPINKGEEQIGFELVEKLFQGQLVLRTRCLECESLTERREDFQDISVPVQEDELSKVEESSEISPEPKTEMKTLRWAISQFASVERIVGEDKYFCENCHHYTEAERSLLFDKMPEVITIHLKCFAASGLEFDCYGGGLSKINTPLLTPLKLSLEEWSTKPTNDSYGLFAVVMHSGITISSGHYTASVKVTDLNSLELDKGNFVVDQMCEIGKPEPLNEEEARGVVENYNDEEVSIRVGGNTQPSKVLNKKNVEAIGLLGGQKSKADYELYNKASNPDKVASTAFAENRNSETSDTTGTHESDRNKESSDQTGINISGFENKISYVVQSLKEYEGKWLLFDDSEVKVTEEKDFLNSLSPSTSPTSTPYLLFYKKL
Summary of the method: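 In 50mM HEPES pH 7.8 containing 0.5mM EDTA, 1mM TCEP, 0.1 mg/ml BSA and 0.01% Tween-20, 1nM USP1/UAF1 is exposed to compound for 15 min, then Ub-Rho (150nM final) is added and fluorescence is read over time.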

[9] = molecular target: Estrogen receptor (Homo sapiens) (UniProt P03372); assay: qHTS assay for small molecule antagonists of estrogen receptor alpha signaling (AID 588513; active = well fitted curve in the direction sought with a large enough effect in the signal ratio, with a control signal flat, not every such curve was filed as active; the % refers to the signal ratio; note: % is set by controls: 0 for no effect and ±100 for the full control effect)
Estrogen receptor (Homo sapiens), sequence (P03372 whole entry, looked up): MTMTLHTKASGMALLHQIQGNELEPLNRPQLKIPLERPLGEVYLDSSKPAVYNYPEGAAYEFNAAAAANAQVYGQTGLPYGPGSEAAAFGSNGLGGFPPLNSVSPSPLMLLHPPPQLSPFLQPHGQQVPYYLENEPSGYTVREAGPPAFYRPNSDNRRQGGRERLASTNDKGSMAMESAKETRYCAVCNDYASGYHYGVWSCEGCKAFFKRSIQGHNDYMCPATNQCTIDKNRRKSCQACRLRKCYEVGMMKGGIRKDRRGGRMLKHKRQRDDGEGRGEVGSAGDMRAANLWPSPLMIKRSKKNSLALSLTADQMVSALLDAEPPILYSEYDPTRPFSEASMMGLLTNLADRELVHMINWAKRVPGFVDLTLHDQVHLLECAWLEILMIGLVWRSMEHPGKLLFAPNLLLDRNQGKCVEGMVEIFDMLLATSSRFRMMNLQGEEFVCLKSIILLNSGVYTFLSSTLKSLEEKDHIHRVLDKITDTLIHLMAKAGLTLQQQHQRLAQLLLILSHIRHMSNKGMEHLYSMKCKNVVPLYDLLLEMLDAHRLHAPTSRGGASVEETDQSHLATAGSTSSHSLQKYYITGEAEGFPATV
Summary of the method: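 Fluorescence from CCF4 substrate after 2 h at room temperature gave reporter activity; cells had been exposed to compound and 0.5nM 17-beta-estradiol for 18 h at 37 C. Hill-equation fitting yielded IC50 and maximal response.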

[10] = molecular target: Estrogen receptor (Homo sapiens) (UniProt P03372); assay: qHTS assay for small molecule agonists of estrogen receptor alpha signaling (AID 588514; calls by dose curve;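 note: 0% = vehicle only and 100% = reference agonist; nearly all actives have a fitted effect of over 70% in size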)
Summary of the method: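 ER-alpha-UAS-bla GripTite HEK 293 cells in medium with 2% charcoal/dextran-treated FBS were treated with compound titrations at 37 C for 18 hrs; beta-lactamase reporter read by CCF4 fluorescence after 2 hrs at RT.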

[11] = molecular target: Bile acid receptor (Homo sapiens) (UniProt Q96RI1); assay: qHTS assay for small molecule antagonists of farnesoid X receptor signaling (AID 588526; calls by dose curve; note: % is set by controls: 0 for no effect and ±100 for the full control effect)
Bile acid receptor (Homo sapiens), sequence (Q96RI1 whole entry, looked up): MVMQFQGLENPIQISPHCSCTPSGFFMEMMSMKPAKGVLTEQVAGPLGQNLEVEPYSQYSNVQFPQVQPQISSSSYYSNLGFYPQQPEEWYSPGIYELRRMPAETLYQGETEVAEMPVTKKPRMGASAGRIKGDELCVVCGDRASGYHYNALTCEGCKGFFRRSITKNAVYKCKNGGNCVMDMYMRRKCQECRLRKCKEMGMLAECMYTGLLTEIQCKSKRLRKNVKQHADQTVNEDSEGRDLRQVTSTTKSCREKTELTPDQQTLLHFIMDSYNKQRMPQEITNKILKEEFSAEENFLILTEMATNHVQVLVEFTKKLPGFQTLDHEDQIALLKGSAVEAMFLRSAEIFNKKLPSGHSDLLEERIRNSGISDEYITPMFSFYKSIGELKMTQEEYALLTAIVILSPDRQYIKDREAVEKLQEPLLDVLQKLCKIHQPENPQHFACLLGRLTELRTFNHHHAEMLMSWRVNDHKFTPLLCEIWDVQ
Summary of the method: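 Beta-lactamase reporter antagonist mode: HEK293T FXR-UAS-bla cells, titrated compound, CDCA stimulation, 16 h 37 C, CCF4 dye 2 h RT. Data normalized to CDCA 50 uM and DMSO; Hill-fit IC50.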

[12] = molecular target: Glucocorticoid receptor (Homo sapiens) (UniProt P04150); assay: qHTS assay for small molecule antagonists of glucocorticoid receptor signaling (AID 588533; active = well fitted inhibition curve with a large enough effect in the signal ratio, with a control signal flat, not every such curve was filed as active; the % refers to the signal ratio)
Glucocorticoid receptor (Homo sapiens), sequence (P04150 whole entry, looked up): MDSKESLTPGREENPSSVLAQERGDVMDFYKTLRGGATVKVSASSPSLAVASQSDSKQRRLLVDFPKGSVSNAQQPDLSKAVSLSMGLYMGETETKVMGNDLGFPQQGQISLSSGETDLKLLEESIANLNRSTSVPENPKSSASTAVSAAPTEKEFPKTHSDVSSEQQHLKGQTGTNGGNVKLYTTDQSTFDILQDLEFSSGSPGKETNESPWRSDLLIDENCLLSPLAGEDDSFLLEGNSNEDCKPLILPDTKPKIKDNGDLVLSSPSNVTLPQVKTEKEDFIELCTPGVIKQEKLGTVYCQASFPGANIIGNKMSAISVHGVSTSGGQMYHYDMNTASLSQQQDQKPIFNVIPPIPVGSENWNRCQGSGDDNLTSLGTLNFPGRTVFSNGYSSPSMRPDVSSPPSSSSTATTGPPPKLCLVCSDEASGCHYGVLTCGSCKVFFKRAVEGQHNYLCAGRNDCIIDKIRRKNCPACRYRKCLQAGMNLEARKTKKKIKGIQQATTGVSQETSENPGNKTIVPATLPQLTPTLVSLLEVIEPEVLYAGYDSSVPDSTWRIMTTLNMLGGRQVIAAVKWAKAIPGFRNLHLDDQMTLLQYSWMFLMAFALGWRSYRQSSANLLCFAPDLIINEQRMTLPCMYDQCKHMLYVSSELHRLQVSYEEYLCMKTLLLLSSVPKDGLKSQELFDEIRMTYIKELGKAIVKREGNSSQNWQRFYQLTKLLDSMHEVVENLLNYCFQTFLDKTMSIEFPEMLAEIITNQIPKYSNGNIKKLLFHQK
Summary of the method: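 Antagonist-mode qHTS: compound titrations added to GRE-bla HeLa cells, then dexamethasone 2 nM final; 18 h, 37 C. CCF4 FRET fluorescence normalized to dexamethasone and DMSO; IC50 from Hill fit.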

[13] = molecular target: Peroxisome proliferator-activated receptor gamma (Homo sapiens) (UniProt P37231); assay: qHTS assay for small molecule agonists of peroxisome proliferator-activated receptor gamma signaling (AID 588536; active = well fitted curve in the direction sought with a large enough effect in the signal ratio, with a control signal flat, not every such curve was filed as active; the % refers to the signal ratio;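 note: 0% = DMSO basal wells and 100% = rosiglitazone at 2 µM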)
Peroxisome proliferator-activated receptor gamma (Homo sapiens), sequence (P37231 whole entry, looked up): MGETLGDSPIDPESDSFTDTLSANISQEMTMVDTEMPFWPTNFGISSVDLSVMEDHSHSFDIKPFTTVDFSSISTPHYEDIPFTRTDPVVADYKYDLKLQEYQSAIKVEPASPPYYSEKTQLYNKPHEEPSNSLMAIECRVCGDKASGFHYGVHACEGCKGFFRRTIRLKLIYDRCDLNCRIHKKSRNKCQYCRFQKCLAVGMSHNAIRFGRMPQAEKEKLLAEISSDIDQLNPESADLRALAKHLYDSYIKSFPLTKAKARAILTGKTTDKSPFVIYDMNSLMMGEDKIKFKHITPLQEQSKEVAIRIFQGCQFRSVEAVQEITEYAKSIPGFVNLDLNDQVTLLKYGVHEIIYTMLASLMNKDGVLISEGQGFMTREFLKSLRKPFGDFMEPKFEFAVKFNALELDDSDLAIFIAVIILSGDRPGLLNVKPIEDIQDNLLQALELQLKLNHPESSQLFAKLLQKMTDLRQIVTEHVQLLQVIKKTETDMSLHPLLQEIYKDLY
Summary of the method: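 Ratiometric blue/green fluorescence (405 nm excitation; 460 and 530 nm emission) from CCF4-loaded HEK293 reporter cells serves as signal. Exposure to test compounds lasts 16 h at 37 C in medium containing 1% charcoal/dextran-treated serum.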

[14] = qHTS assay for small molecule agonists of retinoid X receptor alpha signaling (AID 588544; calls by dose curve); details: HEK293T RXRa-UAS-bla, beta-lactamase reporter, 18 h; 530 nm emission
[15] = molecular target: Retinoic acid receptor RXR-alpha (Homo sapiens) (UniProt P19793); assay: as above
Retinoic acid receptor RXR-alpha (Homo sapiens), sequence (P19793 whole entry, looked up): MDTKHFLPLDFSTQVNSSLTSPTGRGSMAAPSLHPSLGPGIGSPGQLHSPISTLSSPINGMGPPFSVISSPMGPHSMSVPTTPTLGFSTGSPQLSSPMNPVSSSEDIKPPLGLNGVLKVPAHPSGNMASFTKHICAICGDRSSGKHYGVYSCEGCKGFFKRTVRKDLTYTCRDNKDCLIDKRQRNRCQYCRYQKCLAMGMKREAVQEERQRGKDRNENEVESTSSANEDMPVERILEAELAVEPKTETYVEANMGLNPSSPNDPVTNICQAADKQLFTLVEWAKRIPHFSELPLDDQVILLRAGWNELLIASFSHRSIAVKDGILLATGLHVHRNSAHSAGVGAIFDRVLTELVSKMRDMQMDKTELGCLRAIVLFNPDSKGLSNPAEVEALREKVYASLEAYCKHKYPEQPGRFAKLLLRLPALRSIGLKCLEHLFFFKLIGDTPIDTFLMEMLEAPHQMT

[16] = molecular target: Thyroid hormone receptor beta (Homo sapiens) (UniProt P10828); assay: qHTS assay for small molecule agonists of thyroid hormone receptor beta signaling (AID 588545; calls by dose curve;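 note: 0% = DMSO only and 100% = 10 nM T3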)
Thyroid hormone receptor beta (Homo sapiens), sequence (P10828 whole entry, looked up): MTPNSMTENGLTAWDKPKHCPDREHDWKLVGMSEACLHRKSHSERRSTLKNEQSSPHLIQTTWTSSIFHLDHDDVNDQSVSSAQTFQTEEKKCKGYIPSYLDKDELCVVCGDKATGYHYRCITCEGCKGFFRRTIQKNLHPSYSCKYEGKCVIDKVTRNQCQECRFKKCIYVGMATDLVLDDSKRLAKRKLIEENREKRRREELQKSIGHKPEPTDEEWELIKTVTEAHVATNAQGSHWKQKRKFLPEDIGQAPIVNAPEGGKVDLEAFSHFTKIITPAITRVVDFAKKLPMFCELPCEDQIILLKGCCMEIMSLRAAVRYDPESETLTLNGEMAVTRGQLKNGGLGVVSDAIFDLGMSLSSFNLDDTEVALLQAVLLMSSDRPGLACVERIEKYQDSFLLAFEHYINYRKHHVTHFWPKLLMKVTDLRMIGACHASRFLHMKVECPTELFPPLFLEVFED
Summary of the method: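 Stimulation of a TR-driven beta-lactamase reporter was quantified in GripTite HEK 293 cells. Compound series ran for 18 hrs; curves were normalized to T3 and DMSO controls and fitted to yield EC50.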

[17] = molecular target: Thyroid hormone receptor beta (Homo sapiens) (UniProt P10828); assay: qHTS assay for small molecule antagonists of thyroid hormone receptor beta signaling (AID 588547; active = well fitted inhibition curve with a large enough effect in the signal ratio, with a control signal flat, not every such curve was filed as active; the % refers to the signal ratio); details: TR-UAS-bla HEK293, beta-lactamase ratio, antagonist mode, 18 h
Summary of the method: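 Inhibition of T3-driven (0.4nM final) beta-lactamase reporter activity was measured over 0.59 nM to 92 uM compound after 18 h at 37 C. The cells were GripTite HEK293 TR-UAS-bla in charcoal/dextran-stripped serum, with CCF4 ratio read-out and IC50 from Hill fits.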

[18] = molecular target: Voltage-gated inwardly rectifying potassium channel KCNH2 (Homo sapiens) (UniProt Q12809); assay: qHTS Assay for Small Molecule Inhibitors of the Human hERG Channel Activity (AID 588834);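 note: top concentration of the series differs between compounds; % is set by controls: 0 for no effect and ±100 for the full control effect; lower thallium flux fluorescence means stronger hERG block; nearly all actives have a fitted effect of over 50% in size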
Summary of the method: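 hERG-BacMam U2OS, 2000 cells/well; 0.7X FluxOR loading 1 hr RT dark; cpd ~10 min 37 °C; stim buffer; FDSS fluorescence 2 min @ 1 s; AC50 Hill fit.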

[19] = molecular target: Luciferin 4-monooxygenase (Photinus pyralis) (UniProt P08659); assay: Biochemical firefly luciferase enzyme assay for NPC (AID 624030);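 note: purified P. pyralis luciferase at 10 nM with luciferin and ATP substrate; series mostly up to about 59 µM; 0% = DMSO and -100% = full luciferase inhibition by PTC124 control; nearly all actives have a fitted effect of over 70% in size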
Summary of the method: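 Direct inhibition of firefly luciferase enzyme (10 nM final, 50 mM Tris Acetate) assessed by luminescence within 5 minutes. Percent activity scaled between DMSO and PTC124 positive control, with concentration-effect curves classified by fit quality and response.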

[20] = S16 Schwann cell viability assay (CellTiter-Glo assay) (AID 624031);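 note: native untransfected S16 rat Schwann cells; cellular ATP luminescence as a viability measure; series mostly up to about 58 µM; plate controls were DMSO-treated cells for no effect and cell-free wells for full effect; nearly all actives have a fitted effect of over 70% in size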
Summary of the method: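 Rat S16 Schwann cells without reporter constructs received compound or DMSO for 24 h at 37 °C under 5% CO2. Cellular ATP was then quantified by CellTiter-Glo luminescence, with vehicle wells defined as 0% activity and cell-free wells as reference.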

C[C@@H]1[C@H](O)[C@@H](C)/C=C/C=C/C=C/C=C/C=C/C=C/C=C/[C@H](O[C@@H]2O[C@H](C)[C@@H](O)[C@H](N)[C@@H]2O)C[C@@H]2O[C@](O)(C[C@@H](O)C[C@@H](O)[C@H](O)CC[C@@H](O)C[C@@H](O)CC(=O)O[C@H]1C)C[C@H](O)[C@H]2C(=O)O
19.3%: max response [14]
inactive: outcome [1] | outcome [2] | outcome [3] | outcome [4] | outcome [5] | outcome [6] | outcome [7] | Potency [8] | outcome [9] | outcome [10] | Potency [11] | Potency [12] | outcome [13] | outcome [15] | outcome [16] | activity change % (negative = inhibition) [17] 2.02% | Potency [18] | Potency [19] | outcome [20]
